This note sets out measurements from PubChem BioAssay (Tox21).

“And” between values parts separate entries of the source, which are not always exact repeats. Identical values can stand only once. Records with an inconclusive call do not appear. Some compounds were tested as several samples or in several runs, with calls that do not always agree. The source made the active and inactive calls. Unless noted, calls follow the shape of the dose curve; as a rule, active = well fitted curve in the direction sought with a large enough effect in the repeat runs; inconclusive = weak or mixed curves; inactive = no such curve, though single readings can be large; an effect the other way counts as inactive or inconclusive.

Assay [1] can be described thus: qHTS assay to identify aromatase inhibitors - cell viability counter screen (AID 743084).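 Also: cells stimulated with testosterone during compound exposure; nearly all actives have a fitted effect of over 55% in size.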 Also: potency is read from the fitted curve at half-maximal effect. For orientation: Quantitative high-throughput screening tests each substance at several concentrations.
For assay [2], the target named is Aryl hydrocarbon receptor (Homo sapiens) (UniProt P35869). In words: qHTS assay to identify small molecule that activate the aryl hydrocarbon receptor (AhR) signaling pathway (AID 743085). Also: nearly all actives have a fitted effect of over 15% in size. Also: potency is read from the fitted curve at half-maximal effect. In short, it runs like this: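 Luminescence (ONE-Glo) from a dioxin-responsive-element luciferase reporter in HG2L7.5c1 HepG2 cells after 24 hr compound exposure at 37C; viability measured by CellTiter-Fluor fluorescence beforehand.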
Sequence of Aryl hydrocarbon receptor (Homo sapiens) (P35869 whole entry, looked up): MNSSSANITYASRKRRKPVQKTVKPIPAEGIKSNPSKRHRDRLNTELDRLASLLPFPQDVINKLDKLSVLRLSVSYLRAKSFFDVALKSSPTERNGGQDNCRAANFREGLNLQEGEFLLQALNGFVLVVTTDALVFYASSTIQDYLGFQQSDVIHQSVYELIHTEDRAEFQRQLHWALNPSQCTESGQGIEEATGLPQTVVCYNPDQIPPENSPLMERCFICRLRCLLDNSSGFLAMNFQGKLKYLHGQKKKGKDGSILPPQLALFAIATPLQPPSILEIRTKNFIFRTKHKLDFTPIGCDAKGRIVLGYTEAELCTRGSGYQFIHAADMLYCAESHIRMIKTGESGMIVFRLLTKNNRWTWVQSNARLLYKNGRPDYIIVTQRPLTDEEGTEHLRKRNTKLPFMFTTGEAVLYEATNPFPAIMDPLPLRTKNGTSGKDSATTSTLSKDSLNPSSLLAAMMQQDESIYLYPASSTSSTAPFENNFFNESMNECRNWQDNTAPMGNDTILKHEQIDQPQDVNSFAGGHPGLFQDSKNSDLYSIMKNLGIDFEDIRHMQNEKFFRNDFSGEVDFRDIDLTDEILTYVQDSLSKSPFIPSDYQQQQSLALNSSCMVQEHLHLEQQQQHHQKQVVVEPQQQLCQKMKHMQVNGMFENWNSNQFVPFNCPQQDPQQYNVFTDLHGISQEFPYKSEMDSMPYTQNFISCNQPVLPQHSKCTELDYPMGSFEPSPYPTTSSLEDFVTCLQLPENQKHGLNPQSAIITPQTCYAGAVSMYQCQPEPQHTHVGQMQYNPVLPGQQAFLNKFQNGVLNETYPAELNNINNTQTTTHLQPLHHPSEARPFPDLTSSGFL

Assay [3] is described as follows: qHTS assay to identify small molecule that activate the aryl hydrocarbon receptor (AhR) signaling pathway - cell viability counter screen (AID 743086). Also: nearly all actives have a fitted effect of over 45% in size. Also: potency is read from the fitted curve at half-maximal effect. In outline: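 Cytotoxicity counter screen: CellTiter-Fluor signal (30 min, 37 C) in 4000 HepG2 cells/well carrying the DRE-luciferase reporter, following 24 h compound exposure at 37 C.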
In assay [4] the target is Peroxisome proliferator-activated receptor gamma (Homo sapiens) (UniProt P37231). In words: qHTS assay to identify small molecule antagonists of the peroxisome proliferator-activated receptor gamma (PPARg) signaling pathway (AID 743191; calls by dose curve; also: series mostly up to about 63 µM; % is scaled to controls: 0 for no effect and ±100 for the full control effect; nearly all actives have a fitted effect of over 30% in size). In short, it runs like this:
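Beta-lactamase reporter under UAS control in HEK293H PPARg-bla cells; compound treatment 17 h at 37C. Read-out: fluorescence intensity after 1 h room-temperature incubation with LiveBLAzer B/G FRET substrate.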

Assay [5] can be described thus: qHTS assay to identify small molecule antagonists of the peroxisome proliferator-activated receptor gamma (PPARg) signaling pathway - cell viability counter screen (AID 743194). Also: nearly all actives have a fitted effect of over 55% in size. Also: potency is read from the fitted curve at half-maximal effect. To be noted: Potency: co-treated with 50 nM rosiglitazone. In short, it runs like this: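 Viability was measured as CellTiter-Glo luminescence in GeneBLAzer PPARg UAS-bla HEK293H cells. These cells had been exposed 17 h at 37 C to compounds together with rosiglitazone at 50 nM final, with the beta-lactamase readout taken in the same wells.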

Assay [6] can be described thus: qHTS assay for small molecule agonists of the antioxidant response element (ARE) signaling pathway (AID 743202; active = well fitted activation curve with a large enough effect in the signal ratio in the repeat runs, not every such curve was filed as active; the % refers to the signal ratio; also: potency is read from the fitted curve at half-maximal effect). In outline:
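An ARE-responsive beta-lactamase gene stably integrated in HepG2 cells serves as reporter. After 5 h plating and 16 h compound incubation at 37 C, fluorescence of the B/G FRET substrate was measured.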

Assay [7] in a line: qHTS assay for small molecule activators of the heat shock response signaling pathway - cell viability counter screen (AID 743209). Also: nearly all actives have a fitted effect of over 50% in size. Also: potency is read from the fitted curve at half-maximal effect. In outline: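 HSE-bla HeLa cells plated overnight, then exposed to Tox21 compounds (23 nL in DMSO) for 5 h at 37 C. After the bla reporter read, CellTiter-Glo was added in the same wells and luminescence read after 30 min at room temperature.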
Assay [8] can be described thus: qHTS assay for small molecule activators of the heat shock response signaling pathway (AID 743210; active = well fitted activation curve with a large enough effect in the signal ratio in the repeat runs, with a control signal flat, not every such curve was filed as active; the % refers to the signal ratio;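 also: HeLa cells with beta-lactamase reporter driven by heat shock elements; series mostly up to about 63 µM; % is scaled to controls: 0 for no effect and ±100 for the full control effect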). In outline: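 In HSE-bla HeLa cells, 5 h compound incubation (37 C) precedes addition of LiveBLAzer B/G substrate; after 2.5 h at room temperature, fluorescence intensity indicates reporter induction.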
Assay [9] has as its target Peroxisome proliferator-activated receptor delta (Homo sapiens) (UniProt Q03181). In words: qHTS assay to identify small molecule agonists of the peroxisome proliferator-activated receptor delta (PPARd) signaling pathway (AID 743212; calls by dose curve; also: % is scaled to controls: 0 for no effect and ±100 for the full control effect). In outline: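 HEK293H UAS-bla reporter cells, human PPARd system; compounds delivered in DMSO after 5 h plating, then at 37 C. Beta-lactamase FRET read, 2 h RT substrate step.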

Assay [10] is described as follows: qHTS assay to identify small molecule antagonists of the peroxisome proliferator-activated receptor delta (PPARd) signaling pathway - cell viability counter screen (AID 743213). Also: nearly all actives have a fitted effect of over 50% in size. Also: potency is read from the fitted curve at half-maximal effect. In outline: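 HEK293H PPARd UAS-bla cells, 5 h pre-incubation, compound + L165041 300 nM final, 17 h 37 C; B/G FRET substrate 2 h RT; then CellTiter-Glo 30 min RT, luminescence.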
Assay [11] addresses Peroxisome proliferator-activated receptor delta (Homo sapiens) (UniProt Q03181). In words: qHTS assay to identify small molecule antagonists of the peroxisome proliferator-activated receptor delta (PPARd) signaling pathway (AID 743215; active = well fitted inhibition curve with a large enough effect in the signal ratio in the repeat runs, not every such curve was filed as active; the % refers to the signal ratio;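 also: cells stimulated with agonist L165041 at 300 nM final during compound exposure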; also: potency is read from the fitted curve at half-maximal effect). In short, it runs like this:
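PPARd-bla HEK293H cells (UAS-bla reporter) preincubated 5 h, then given compound plus 300 nM final L165041 agonist for 17 h at 37 C. Beta-lactamase activity read by LiveBLAzer B/G FRET substrate fluorescence after 2 h at room temperature.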

Assay [12] is described as follows: qHTS assay to identify small molecule agonists of the farnesoid-X-receptor (FXR) signaling pathway - cell viability counter screen (AID 743218). Also: nearly all actives have a fitted effect of over 45% in size. Also: potency is read from the fitted curve at half-maximal effect. In short, it runs like this: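 FXR-UAS-bla HEK 293T cells exposed to compounds for 16 h at 37C. Cytotoxicity read in the same wells by CellTiter-Glo luminescence after 30 min at room temperature, following the beta-lactamase FRET read.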

Assay [13] can be described thus: qHTS assay to identify small molecule antagonists of the farnesoid-X-receptor (FXR) signaling pathway - cell viability counter screen (AID 743221; active = well fitted cell-killing curve with a large enough effect in the repeat runs, not every such curve was filed as active; also: % is scaled to controls: 0 for no effect and ±100 for the full control effect; nearly all actives have a fitted effect of over 50% in size). In short, it runs like this: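 Cytotoxicity counter screen run in the FXR-bla reporter wells: HEK 293T cells exposed to compound with 50 uM (final) chenodeoxycholic acid for 16 h, 37 C, then viability measured by CellTiter-Glo luminescence after 30 min, room temperature.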

Assay [14] deals with Vitamin D3 receptor (Homo sapiens) (UniProt P11473). In words: qHTS assay to identify small molecule agonists of the vitamin D receptor (VDR) signaling pathway (AID 743222; calls by dose curve; also: % is scaled to controls: 0 for no effect and ±100 for the full control effect). In outline: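 VDR-bla cells plated 4 h at 37 C, then exposed to compounds for 16 h at 37 C. Beta-lactamase reporter activity measured by fluorescence after 2 h room-temperature loading with LiveBLAzer B/G FRET substrate.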
Sequence of Vitamin D3 receptor (Homo sapiens) (P11473 whole entry, looked up): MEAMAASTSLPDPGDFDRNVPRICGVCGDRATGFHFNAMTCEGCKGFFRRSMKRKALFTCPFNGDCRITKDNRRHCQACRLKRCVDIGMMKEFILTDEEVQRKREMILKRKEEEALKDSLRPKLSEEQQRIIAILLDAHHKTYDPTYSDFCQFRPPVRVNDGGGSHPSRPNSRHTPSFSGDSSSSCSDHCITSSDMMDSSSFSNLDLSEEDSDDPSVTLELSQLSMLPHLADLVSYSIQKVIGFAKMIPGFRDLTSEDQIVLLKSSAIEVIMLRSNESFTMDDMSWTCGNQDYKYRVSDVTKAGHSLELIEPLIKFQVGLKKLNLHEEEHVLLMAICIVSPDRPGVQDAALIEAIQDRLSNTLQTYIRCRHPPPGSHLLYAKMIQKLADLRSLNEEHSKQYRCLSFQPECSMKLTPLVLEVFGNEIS

Assay [15] can be described thus: qHTS assay for small molecule agonists of the antioxidant response element (ARE) signaling pathway - cell viability counter screen (AID 743203; calls by dose curve; also: nearly all actives have a fitted effect of over 55% in size; also: potency is read from the fitted curve at half-maximal effect). In outline: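 ARE-bla HepG2 cells were plated, rested 5 h at 37C/5% CO2, then exposed to compounds in DMSO for 16 h. Viability was read as CellTiter-Glo luminescence after 30 min at room temperature, in the same wells as the ARE screen.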

In assay [16] the target is Bile acid receptor (Homo sapiens) (UniProt Q96RI1). In words: qHTS assay to identify small molecule antagonists of the farnesoid-X-receptor (FXR) signaling pathway (AID 743217; active = well fitted inhibition curve with a large enough effect in the signal ratio in the repeat runs, not every such curve was filed as active; the % refers to the signal ratio; also: % is scaled to controls: 0 for no effect and ±100 for the full control effect). In outline: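 FXR-UAS-bla HEK 293T cells (beta-lactamase reporter) given compound plus chenodeoxycholic acid (50 uM final), 16 h at 37C. LiveBLAzer B/G FRET substrate added for 2 h at room temperature; fluorescence read.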
Sequence of Bile acid receptor (Homo sapiens) (Q96RI1 whole entry, looked up): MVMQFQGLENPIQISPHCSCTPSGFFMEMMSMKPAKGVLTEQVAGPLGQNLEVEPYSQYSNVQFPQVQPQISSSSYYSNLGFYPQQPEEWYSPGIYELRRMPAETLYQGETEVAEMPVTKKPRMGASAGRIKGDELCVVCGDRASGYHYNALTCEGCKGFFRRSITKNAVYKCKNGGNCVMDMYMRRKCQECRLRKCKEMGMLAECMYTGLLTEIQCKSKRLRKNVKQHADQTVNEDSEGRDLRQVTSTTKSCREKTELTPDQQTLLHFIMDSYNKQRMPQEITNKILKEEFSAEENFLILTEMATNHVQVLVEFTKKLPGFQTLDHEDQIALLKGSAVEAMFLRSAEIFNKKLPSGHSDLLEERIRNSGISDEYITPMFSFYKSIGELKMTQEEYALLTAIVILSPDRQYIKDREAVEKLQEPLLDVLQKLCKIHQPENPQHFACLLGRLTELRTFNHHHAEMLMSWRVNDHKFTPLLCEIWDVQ

The target is the same in assay [17]. In words: qHTS assay to identify small molecule agonists of the farnesoid-X-receptor (FXR) signaling pathway (AID 743220; active = well fitted activation curve with a large enough effect in the signal ratio in the repeat runs, not every such curve was filed as active; the % refers to the signal ratio; also: % is scaled to controls: 0 for no effect and ±100 for the full control effect). In short, it runs like this: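 Beta-lactamase reporter under UAS control in GeneBLAzer FXR HEK 293T cells (5000/well) measured with LiveBLAzer FRET substrate after 2 h at room temperature. Compound exposure lasted 16 h at 37C.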
The nature of assay [18]: qHTS assay to identify small molecule agonists of the peroxisome proliferator-activated receptor delta (PPARd) signaling pathway - cell viability counter screen (AID 743211). Also: nearly all actives have a fitted effect of over 55% in size. Also: potency is read from the fitted curve at half-maximal effect. In outline:
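Viability was measured as CellTiter-Glo luminescence (30 min, room temperature) in the same wells as the beta-lactamase readout. GeneBLAzer PPARd UAS-bla HEK293H cells received compound after 5 h plating and were incubated 17 h at 37 C.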

Assay [19] concerns the target Vitamin D3 receptor (Homo sapiens) (UniProt P11473). In words: qHTS assay to identify small molecule antagonists of the vitamin D receptor (VDR) signaling pathway (AID 743223; active = well fitted inhibition curve with a large enough effect in the signal ratio in the repeat runs, not every such curve was filed as active; the % refers to the signal ratio; also: % is scaled to controls: 0 for no effect and ±100 for the full control effect). In short, it runs like this: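 Antagonist mode: compound added to VDR-bla cells alongside agonist 1alpha,25-dihydroxyvitamin D3 (3 nM final), incubation 16 h at 37C. Read-out is LiveBLAzer FRET fluorescence, 2 h at room temperature.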

The target in assay [20] is Peroxisome proliferator-activated receptor gamma (Homo sapiens) (UniProt P37231). In words: qHTS assay to identify small molecule agonists of the peroxisome proliferator-activated receptor gamma (PPARg) signaling pathway (AID 743094; active = well fitted activation curve with a large enough effect in the signal ratio in the repeat runs, not every such curve was filed as active; the % refers to the signal ratio; also: potency is read from the fitted curve at half-maximal effect). In outline: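 GeneBLAzer PPARg UAS-bla HEK293H cells were plated, rested 5 h, then exposed to compounds for 17 h at 37C. Beta-lactamase activity was read by LiveBLAzer B/G FRET substrate fluorescence after 1 h at room temperature.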
Sequence of Peroxisome proliferator-activated receptor gamma (Homo sapiens) (P37231 whole entry, looked up): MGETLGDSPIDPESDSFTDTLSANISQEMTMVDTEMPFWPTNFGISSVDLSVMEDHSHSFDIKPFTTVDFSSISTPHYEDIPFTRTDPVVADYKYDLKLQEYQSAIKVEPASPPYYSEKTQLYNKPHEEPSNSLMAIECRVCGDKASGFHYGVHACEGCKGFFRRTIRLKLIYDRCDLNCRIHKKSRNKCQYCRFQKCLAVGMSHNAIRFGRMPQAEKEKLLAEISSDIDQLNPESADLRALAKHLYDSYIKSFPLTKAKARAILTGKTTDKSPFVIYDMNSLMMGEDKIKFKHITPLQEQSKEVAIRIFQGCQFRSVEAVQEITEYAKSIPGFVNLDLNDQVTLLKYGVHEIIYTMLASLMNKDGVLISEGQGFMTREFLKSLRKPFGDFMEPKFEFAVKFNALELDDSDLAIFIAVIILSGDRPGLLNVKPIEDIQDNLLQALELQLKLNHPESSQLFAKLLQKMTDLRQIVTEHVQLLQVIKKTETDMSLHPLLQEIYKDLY

Sequence of Peroxisome proliferator-activated receptor delta (Homo sapiens) (Q03181 whole entry, looked up): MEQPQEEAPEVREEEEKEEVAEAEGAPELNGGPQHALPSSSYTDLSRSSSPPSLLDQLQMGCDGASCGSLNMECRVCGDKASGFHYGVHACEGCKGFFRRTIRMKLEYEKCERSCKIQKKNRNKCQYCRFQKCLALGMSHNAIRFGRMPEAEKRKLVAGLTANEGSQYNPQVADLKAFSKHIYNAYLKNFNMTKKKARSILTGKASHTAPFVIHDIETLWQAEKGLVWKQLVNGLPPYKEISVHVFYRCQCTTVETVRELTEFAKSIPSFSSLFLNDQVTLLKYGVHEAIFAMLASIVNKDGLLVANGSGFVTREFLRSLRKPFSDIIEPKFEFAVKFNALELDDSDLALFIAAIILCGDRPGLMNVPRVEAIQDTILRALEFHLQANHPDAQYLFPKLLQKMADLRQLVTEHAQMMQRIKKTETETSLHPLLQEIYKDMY

Take `C1CCNCC1`: the Potency result in assay [1], in assay [2], in assay [3], in assay [4], in assay [5] and in [6] was “inactive” in each case. For the same molecule, the Potency result in assay [7], in assay [8], in [10], in [11], in assay [12] and in [13] was “inactive” in each case. In addition, the result in assay [9] and in assay [14] was inactive.
Consider `CC(C)(C)c1ccc(CCOc2ncnc3ccccc23)cc1`, for which the Potency entry in [1], in assay [2], in assay [3], in [5], in assay [15] and in assay [7] was “inactive” throughout. The Potency entry in assay [8], in assay [10], in [16] and in assay [12] was “inactive” in each case. The outcome in assay [17] and in assay [14] was inactive.
On to `CCCCCCCCCCCCN=C(N)N`, for which the activity change, negative = cytotoxicity was -14.3% [at 3.79 µM] (inactive) in [1] and -26.8% [at 2.7 µM] (inactive) in [18]. Also, the activation in assay [2] is -0.0242% [at 3.79 µM] (inactive); in assay [9], 6.16% [at 2.7 µM] (inactive); in assay [14], -0.533% [at 2.71 µM] (inactive). Also, the viability change, negative = cytotoxic in assay [3] was -4.27% [at 3.79 µM] (inactive); in assay [10], -15.8% [at 2.83 µM] (inactive). In addition, in [4], the ratio activity, negative = inhibition is -16.9% [at 2.7 µM] (inactive).
As to `C[C@H]1[C@@H]2Cc3ccc(O)cc3[C@@]1(C)CCN2C`, the Potency entry in [1], in assay [2], in assay [3], in [5], in [15] and in assay [7] was “inactive” in each case. Besides, the Potency entry in [8], in assay [18], in assay [10], in assay [11], in assay [16] and in [12] was “inactive” in each case. The Potency entry in assay [13] was “inactive”. Also, the molecule was classed as inactive in assay [9], in assay [17] and in [14].
Turning to `CCc1ccccc1N`, the Potency result in [1], in [2], in [3], in assay [4], in [15] and in assay [8] was “inactive” throughout. Also, the Potency entry in [18], in assay [11], in assay [12] and in [19] was “inactive” each time. Besides, the outcome in [9] and in assay [14] was inactive.
For the molecule `C=CCc1ccccc1O`, the Potency result in assay [1], in assay [2], in [3], in assay [5], in assay [15] and in [7] was “inactive” each time. Also, the Potency result in [8], in assay [18], in [10], in assay [11], in assay [16] and in assay [12] was “inactive” in each case. Also, the Potency entry in assay [13] is “inactive”. The outcome in assay [17] and in [14] was inactive.
In the case of `COP(=O)(OC)OC(Br)C(Cl)(Cl)Br` (centres undefined), the Potency in [1] is 48.6 µM (active); in assay [20] it was 54.9 µM (active); in assay [6] it was 19.4 µM (active) and 9.69 µM (active). In addition, the Potency entry in assay [2], in assay [3], in assay [7], in assay [8], in assay [12] and in [13] was “inactive” each time. Also, the Potency result in assay [19] was “inactive”. The result in [9] and in assay [14] was inactive.
Turning to `Cc1ccc2c(C)cccc2c1`, the Potency result in assay [1], in assay [2], in assay [3], in [4], in assay [5] and in assay [15] was “inactive” in each case. Further, the Potency entry in assay [7], in assay [8], in assay [18], in assay [10], in assay [11] and in assay [12] was “inactive” each time. In [13], the Potency result is “inactive”. In addition, the call in assay [9] and in [14] was inactive.
For `CN(C)c1ccc(N=O)cc1`, the Potency in assay [1] was 6.13 µM (active) and 15.4 µM (active); in [2], 21.8 µM (active) and 21.7 µM (active); in assay [3] it was 61.3 µM (active) and 68.6 µM (active); in assay [5], 49.1 µM (active) and 34.7 µM (active); in assay [15], “inactive and 54.5 µM (active)”; in [7], 3.9 µM (active) and 5.49 µM (active). Besides, the Potency was 43.6 µM (active) in assay [18]; 43.6 µM (active) in [10]; 21.9 µM (active) in assay [11]; “inactive and 49 µM (active)” in assay [12]. The molecule was classed as inactive in assay [9] and in assay [17]. Moreover, the Potency entry in assay [16], in assay [13] and in [19] was “inactive” in each case.
